Experimental data as given in PMC4336329 (PLoS ONE, 2015).
About 14,000 (4.5%) of roughly 310,000 compounds showed an effect of 50% or more. Effects have a minus sign here. This excerpt belongs to a sample that is enriched for strong results.

Target: human ether-à-go-go-related gene (hERG) potassium channel (human, UniProt Q12809)
Assay: primary screen, population patch clamp on CHO cells stably expressing hERG; higher = less effect of the substance
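Further: peak tail current of the secondary pulse compared with the same well before compound.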

Chain of human ether-à-go-go-related gene (hERG) potassium channel (Q12809 whole entry, looked up): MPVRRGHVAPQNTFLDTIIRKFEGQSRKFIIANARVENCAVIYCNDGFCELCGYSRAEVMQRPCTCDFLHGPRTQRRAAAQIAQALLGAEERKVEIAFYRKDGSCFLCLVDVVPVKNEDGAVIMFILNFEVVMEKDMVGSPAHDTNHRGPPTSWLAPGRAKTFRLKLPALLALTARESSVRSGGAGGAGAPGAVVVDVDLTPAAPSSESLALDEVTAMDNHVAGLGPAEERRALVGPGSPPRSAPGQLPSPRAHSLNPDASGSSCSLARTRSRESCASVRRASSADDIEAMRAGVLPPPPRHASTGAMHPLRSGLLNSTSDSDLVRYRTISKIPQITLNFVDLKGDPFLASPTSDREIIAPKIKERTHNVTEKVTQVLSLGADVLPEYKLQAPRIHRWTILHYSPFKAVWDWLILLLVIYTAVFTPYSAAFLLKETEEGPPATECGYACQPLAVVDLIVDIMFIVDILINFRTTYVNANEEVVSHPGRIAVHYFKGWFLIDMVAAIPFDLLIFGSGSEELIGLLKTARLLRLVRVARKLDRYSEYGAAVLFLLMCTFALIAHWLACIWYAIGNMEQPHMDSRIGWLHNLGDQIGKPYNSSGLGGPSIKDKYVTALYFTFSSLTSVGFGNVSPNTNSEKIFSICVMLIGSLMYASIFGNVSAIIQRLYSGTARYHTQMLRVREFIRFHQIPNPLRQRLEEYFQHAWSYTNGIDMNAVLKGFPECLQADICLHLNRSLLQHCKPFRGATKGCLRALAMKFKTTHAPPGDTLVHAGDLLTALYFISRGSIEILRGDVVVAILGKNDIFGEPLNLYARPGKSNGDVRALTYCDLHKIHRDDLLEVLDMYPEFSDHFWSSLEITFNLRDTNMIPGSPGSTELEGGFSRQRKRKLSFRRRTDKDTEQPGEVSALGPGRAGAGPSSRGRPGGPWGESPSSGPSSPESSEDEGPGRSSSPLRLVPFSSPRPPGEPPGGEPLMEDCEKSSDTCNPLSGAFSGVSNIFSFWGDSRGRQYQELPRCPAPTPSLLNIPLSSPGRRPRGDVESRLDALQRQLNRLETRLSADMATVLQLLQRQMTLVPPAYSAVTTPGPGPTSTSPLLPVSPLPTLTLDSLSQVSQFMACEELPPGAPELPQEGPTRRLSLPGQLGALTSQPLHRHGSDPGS

| SMILES | hERG current change (%, negative = inhibition) at 10uM [%] |
| --- | --- |
| O=C(CCc1nnc2ccc(N3CCCC3)nn12)Nc1cc(F)ccc1F | -50.4 |
| COCC(C)N1CCC(n2nccc2NC(=O)CCCc2ccccc2)CC1 (stereo not shown) | -15.2 |
| Cc1ccccc1CNC(=O)Cn1cnc(S(=O)(=O)N2CCCC2)c1 | 6.06 |
| CCOc1ccc(CN2CCN(Cc3cnc(-c4ccccc4)s3)CC2CCO)cc1 (stereo not shown) | -90.7 |
| O=C1N(CC(=O)N2CCc3ccccc32)CCN1Cc1ccc(Cl)cc1 | -11.8 |
| CS(=O)(=O)N(CC(=O)NC1CCCCCC1)Cc1ccccc1 | -1.26 |
| Cc1nc2c(C)cccc2cc1C(=O)N/N=C/c1ccc(N(C)C)cc1 | -9.49 |
| CCN(c1ccccc1)S(=O)(=O)c1ccc(Oc2ccc([N+](=O)[O-])cc2)nc1 | -21 |
| CN(C)CCCOc1ccc(Cl)cc1Br.O=C(O)C(=O)O | -69.3 |
| CN(C)c1ccc(N2C(=NC(=O)COc3ccccc3)SC3CS(=O)(=O)CC32)cc1 (stereo not shown) | 23.7 |
| O=C(NCCN1CCN(Cc2ccccc2Cl)CC1)Nc1ccccc1 | -47.5 |
| CN(C)S(=O)(=O)c1ccc(N2CCCC2)c(C(=O)Nc2ccccc2F)c1 | -14.7 |
| COC(=O)C1CCN(C(=O)COc2ccc(N(C)S(=O)(=O)c3ccc(C)cc3)cc2)CC1 | -33.8 |
| CCCC(=O)c1ccc(N2CCN(C(=O)c3ccccc3)CC2)c(F)c1 | -66.7 |
| Cn1c(=O)c2c(nc(SCCN3CCOCC3)n2Cc2ccccc2Cl)n(C)c1=O | -36.8 |
| CCOC(=O)c1c(CSCc2ccccc2)oc2ccc(O)c(CN(C)C)c12.Cl | -73.4 |

| SMILES | hERG current change (%, negative = inhibition) at 10uM [%] |
| --- | --- |
| N#Cc1c(N(CCO)CCO)nc(N)c2c(N)nc3c(c12)CC(=O)N3CC1CCCO1 (stereo not shown) | 10 |
| O=C(NCC1CCCO1)c1cccc(Oc2c(Cl)cccc2[N+](=O)[O-])c1 (stereo not shown) | -0.562 |
| NS(=O)(=O)c1ccc(CCNC(=O)CCCCCn2c(=S)[nH]c3ccc(Br)cc3c2=O)cc1 | 9.32 |
| CN(C)S(=O)(=O)c1cccc(NC(=O)c2cccc(S(=O)(=O)N3CCCCC3)c2)c1 | -27.9 |
| O=C1c2ccccc2C(=O)C1c1ccccn1 | 6.76 |
| COc1ccc(-c2cc(C(=O)NCC3CCCO3)c3ccccc3n2)c(OC)c1 (stereo not shown) | -0.667 |
| COc1cc(/C=N/NC(=O)c2nnn(-c3nonc3N)c2C(C)C)ccc1OCc1ccc(F)cc1 | 31.1 |
| Cc1sc2ncnc(NCCN3CCOCC3)c2c1C.O=C(O)C(=O)O | -22.4 |
| O=C(O)c1ccccc1C(=O)Nn1cnnc1 | 10.6 |
| O=C(COc1ncnc2sccc12)N1CCc2ccccc2C1 | 0.518 |
| COc1ccc(OC)c(S(=O)(=O)Nc2c(NC3CCCCC3)c3ccccc3oc2=O)c1 | -54.1 |
| Cc1ccc(C(=O)NCN2CCN(c3ccc(F)cc3)CC2)cc1 | -28.9 |
| Cc1ccc(C(=O)N2CCN(c3ccc([N+](=O)[O-])cc3)CC2)o1 | -80.2 |
| CS(=O)(=O)N(CC(=O)NCc1cccnc1)C1CCCCC1 | 5.98 |
| O=C1c2oc3ccccc3c(=O)c2C(c2cccc(Br)c2)N1Cc1ccco1 (stereo not shown) | -8.64 |
